High-throughput results: PubChem, National Center for Advancing Translational Sciences (NCATS)
Rows were chosen to be rich in hits. Some 6% of all compounds tested hit in one or more screens of this group.
HEK293 cAMP cs = counter-screen for TSHR agonists: cAMP increase in parental HEK293 | parental HEK293 CNG cAMP sensor, membrane potential fluorescence | Potency, µM (series often up to 57.1 µM), inactives show at the highest dose activation, usual class: activators | actives 2.5% (n = 73,000) | AID 938; further: % of control where 0% means no effect; nearly all actives have a fitted effect of over 55% in size
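Parental HEK 293 cells stably expressing a modified CNG channel (no TSHR) report cAMP rise as membrane depolarization. Membrane potential dye with 100 uM RO 20-1724 was loaded for 60 min at room temperature, then compound added for 30 min; fluorescence read at 590 nm.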
CRE-bla Fsk = CRE-bla signaling modulation under forskolin stimulation; Potency, µM (doses to about 38.2 µM), for the others: at the highest dose activity change, negative = inhibition, hits mostly activators; CHO CRE-bla reporter (cAMP response element driving beta-lactamase), forskolin EC10, beta-lactamase ratio; actives 2.5% (n = 71,000); active means well fitted activation curve with a large enough effect in the signal ratio, with a control signal flat, not every such curve was filed as active; inconclusive means small, poorly fitted or top-dose-only effect, or effect the other way, or a change in a side signal; the % refers to the signal ratio; further: % of control where 0% means no effect
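Modulation of forskolin-driven signalling is measured in CHO cells carrying a CRE-controlled beta-lactamase reporter. Cells are stimulated with EC10 NKH 477 in the presence of titrated compound for 3 h at 37 °C, then loaded with CCF4 for 2 h at room temperature.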
TSHR ag = TSH receptor (human) agonism. P16473. HEK293-CNG-TSHR cells (CNG channel as cAMP sensor), membrane potential dye, cAMP. Potency, µM (series often up to 57.1 µM), for the others: top-dose activation, most hits filed as activators. actives 0.48% (n = 73,000); active means well fitted activation curve with a large enough effect in the main read-out, with a control signal flat, not every such curve was filed as active; inconclusive means small, poorly fitted or top-dose-only effect, or a change in a side signal; inactive means no such curve, though single readings can be large or run the other way; % of control where 0% means no effect;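 further: the control signal comes from parental cells without the receptor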
Target sequence (P16473 whole entry, looked up): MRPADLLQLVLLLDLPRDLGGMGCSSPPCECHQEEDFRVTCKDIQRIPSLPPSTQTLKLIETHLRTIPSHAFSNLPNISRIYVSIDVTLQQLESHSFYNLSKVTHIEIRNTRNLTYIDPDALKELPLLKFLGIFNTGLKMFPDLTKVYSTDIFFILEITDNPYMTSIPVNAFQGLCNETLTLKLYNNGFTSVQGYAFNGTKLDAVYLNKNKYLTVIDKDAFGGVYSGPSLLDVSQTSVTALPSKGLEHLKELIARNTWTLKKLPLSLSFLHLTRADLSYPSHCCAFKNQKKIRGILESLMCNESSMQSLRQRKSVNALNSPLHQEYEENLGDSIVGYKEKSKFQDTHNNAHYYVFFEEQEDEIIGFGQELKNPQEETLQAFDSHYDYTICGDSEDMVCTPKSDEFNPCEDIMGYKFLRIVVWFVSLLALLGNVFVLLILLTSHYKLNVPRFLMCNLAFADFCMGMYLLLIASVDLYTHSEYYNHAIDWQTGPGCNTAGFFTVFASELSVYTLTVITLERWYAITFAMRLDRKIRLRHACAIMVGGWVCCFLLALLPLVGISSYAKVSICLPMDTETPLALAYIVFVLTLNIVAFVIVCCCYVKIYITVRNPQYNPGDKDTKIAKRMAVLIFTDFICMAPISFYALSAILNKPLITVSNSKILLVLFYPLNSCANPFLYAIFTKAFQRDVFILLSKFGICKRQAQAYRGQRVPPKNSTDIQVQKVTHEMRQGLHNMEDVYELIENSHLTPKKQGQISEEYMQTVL
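HEK 293 cells stably expressing TSHR and a cAMP-gated CNG channel; parental CNG-only cells as counterscreen. Cells preloaded 60 min with membrane potential dye plus 100 uM RO 20-1724, then compound 30 min; fluorescence read at 590 nm.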
ERK AVP block = inhibitors of vasopressin-stimulated ERK signaling pathway; actives 0.99% (n = 72,000); HEK293-V1b, vasopressin-stimulated pERK AlphaScreen; AID 995; Potency, µM (titrated, usually from 57.5 µM), without a hit: top-dose activity, negative = inhibition, usual class: inhibitors; further: on the % scale 0 is the no-effect control and ±100 the full control effect; nearly all actives have a fitted effect of over 55% in size
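V1b-HEK293 cells; cpd 30 min 37C; 25 nM vasopressin 5 min; lyse 10 min; AlphaScreen beads 5 hr RT. Normalized to DMSO basal and 25 nM vasopressin; AC50 by Hill fit.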
* = called active by the depositor; [ ] = another dose, or the depositor's remark. Unless noted, the call rests on the fitted dose curve; in most records, active means well fitted curve in the direction sought with a large enough effect; inconclusive means small, poorly fitted or top-dose-only effect, or another doubt; inactive means no such curve, though single readings can be large; an effect the other way counts as inactive or inconclusive. Potency means the concentration at half of the fitted maximal effect.

Screening COc1ccc(-c2noc(-c3cc(C)cc(C)c3)n2)cc1OC returned HEK293 cAMP cs 1.6%, CRE-bla Fsk inconclusive, TSHR ag 3.1% and ERK AVP block -6.0%.
`CCOc1ccc(-c2nc(C#N)c(N3CCCCCC3)o2)cc1` gave HEK293 cAMP cs -3.5%, CRE-bla Fsk inconclusive, TSHR ag 20.4% and ERK AVP block 20µM*.
Cc1cccc(-c2noc(CN(C(=O)CCc3ccccc3)C(C)C)n2)c1 was read as HEK293 cAMP cs inconclusive, CRE-bla Fsk -7.2%, TSHR ag inconclusive and ERK AVP block 2.0%.
For COc1ncc2nc(-c3cccs3)c(=O)n(CCC#N)c2n1 the results were HEK293 cAMP cs 4.4%, CRE-bla Fsk 7.94µM*, TSHR ag 1.7% and ERK AVP block -23.0%.
Cc1cccn2c(=O)c3cc(C#N)c(=N)n(Cc4cccnc4)c3nc12 was read as HEK293 cAMP cs 1.9%, CRE-bla Fsk 8.1%, TSHR ag -5.2% and ERK AVP block -10.6%.
Cc1c(-c2ccccc2)nc(N)c(C#N)c1-c1ccco1 was read as HEK293 cAMP cs 14.7%, CRE-bla Fsk 10µM*, TSHR ag 1.4% and ERK AVP block -12.4%.
Screening Nc1ccc(-n2c(N)c(C(=O)NCc3ccc4c(c3)OCO4)c3nc4ccccc4nc32)cc1 returned HEK293 cAMP cs -14.7%, CRE-bla Fsk 12.6µM*, TSHR ag -5.8% and ERK AVP block -6.3%.
`COCCn1c(=O)c(-c2cccs2)nc2cnc(Oc3ccccc3)nc21` gave HEK293 cAMP cs 12.2%, CRE-bla Fsk inconclusive and ERK AVP block 42.4%.
`COC(=O)n1c(SC)nc2ccccc21` gave HEK293 cAMP cs 3.7%, CRE-bla Fsk 10µM*, TSHR ag 7.2% and ERK AVP block -22.6%.
`CCN(CC)C[C@@H](O)c1ccc2ccc3ccccc3c2c1` gave HEK293 cAMP cs 10.2%[11.4 µM], CRE-bla Fsk -1.6%[7.6 µM], TSHR ag 7.7%[11.4 µM] and ERK AVP block -11.9%[11.5 µM].
For O=C(O)CCC(=O)c1ccc2c(c1)OCCO2 the results were HEK293 cAMP cs 20µM*, CRE-bla Fsk -2.0% and TSHR ag inconclusive.
Cc1cc(C)c2[nH]c(=O)c(CN(CC3CCCO3)S(=O)(=O)c3ccc4c(c3)OCCO4)cc2c1 (centres undefined) was read as HEK293 cAMP cs 12.9%, CRE-bla Fsk 2.6%, TSHR ag 11.6% and ERK AVP block inconclusive.
Screening COc1cc2nc(N3CC=[N+](C(=O)c4ccco4)CC3)nc(N)c2cc1OC returned HEK293 cAMP cs -2.3%, CRE-bla Fsk 21.3%, TSHR ag -0.9% and ERK AVP block -15.2%.
For CO[C@H]1COC(=O)[C@H](C)NC(=O)C/C=C\[C@@H](C)[C@@H](NS(=O)(=O)c2ccc(C)cc2)COC(=O)C/C=C\[C@@H]1C the results were HEK293 cAMP cs -1.5%[11.4 µM], TSHR ag -4.2%[11.4 µM] and ERK AVP block 12.1%[11.5 µM].
`COc1ccc(NC(=O)c2cc3c(=O)n(C)c4ccccc4c3n2C)cc1OC` gave HEK293 cAMP cs -11.4%, CRE-bla Fsk 3.98µM*, TSHR ag -21.6% and ERK AVP block inconclusive.
`CCc1nc(N2CCN(C(=O)c3ccco3)CC2)c2oc3ccccc3c2n1` gave HEK293 cAMP cs inconclusive, CRE-bla Fsk 3.16µM*, TSHR ag inconclusive and ERK AVP block inconclusive.
Screening Cn1c(C(=O)NC2CCCCCC2)cc2c(=O)n(C)c3ccccc3c21 returned HEK293 cAMP cs 8.1%, CRE-bla Fsk 2.51µM*, TSHR ag 1.9% and ERK AVP block 18.9%.
For COCCn1c(=O)c(C)nc2cnc(Oc3ccc(OC)cc3)nc21 the results were HEK293 cAMP cs 31.6µM*, CRE-bla Fsk inconclusive, TSHR ag inconclusive and ERK AVP block -12.7%.
`CCOC(=O)c1c(C2COc3ccccc3O2)csc1N` (centres undefined) gave HEK293 cAMP cs -3.1%, CRE-bla Fsk 25.2%, TSHR ag -3.5% and ERK AVP block 31.6µM*.
`CC(=O)[C@H](CC(C)C)NC(=O)[C@@H](CC(C)C)NC(=O)[C@H](CC(C)C)NC(=O)OCc1ccccc1` gave HEK293 cAMP cs 25.1µM*, CRE-bla Fsk inconclusive, TSHR ag inconclusive and ERK AVP block 21.1%.
Screening CCCC(=O)Nc1cc(-c2nn(C)c(=O)c3ccccc23)ccc1N1CCCCC1 returned HEK293 cAMP cs 22.6%, CRE-bla Fsk 2µM* and ERK AVP block inconclusive.
For COc1ccc(Oc2ncc3ncc(=O)n(-c4ccc(OC)cc4)c3n2)cc1 the results were HEK293 cAMP cs 9.4%, CRE-bla Fsk -17.5%, TSHR ag -2.2% and ERK AVP block -1.9%.
`C#CCCCO/N=C1/C[C@@H](O)[C@@H](O)[C@@H]2[C@@H]3C(=O)N(c4cccc(Oc5ccccc5)c4)C(=O)[C@H]3CC[C@H]12` gave HEK293 cAMP cs 6.1%[11.4 µM], TSHR ag -1.0%[11.4 µM] and ERK AVP block -1.7%[11.5 µM].
`Oc1c(CN2CCN(c3ccccn3)CC2)cc(Cl)c2cccnc12` gave HEK293 cAMP cs 5.6%, CRE-bla Fsk inconclusive, TSHR ag 22.7% and ERK AVP block 31.6µM*.
COc1ccc(OC)c(NC(=O)CSc2nc3ccccc3c(=O)n2CCNC(C)=O)c1 was read as HEK293 cAMP cs 2.5%, CRE-bla Fsk 10µM*, TSHR ag 13.3% and ERK AVP block -19.4%.
`Nc1c(C(=O)NCc2ccc3c(c2)OCO3)c2nc3ccccc3nc2n1CCCN1CCOCC1` gave HEK293 cAMP cs inconclusive, CRE-bla Fsk 12.6µM*, TSHR ag inconclusive and ERK AVP block -1.7%.
`COc1cccc(NC(=O)c2ccccc2-c2nc(-c3ccc(Cl)cc3)no2)c1` gave HEK293 cAMP cs inconclusive, CRE-bla Fsk inconclusive, TSHR ag inconclusive and ERK AVP block -27.1%.
For COc1ccc(-n2c(=O)c(-c3cccs3)nc3cnc(N4CCOCC4)nc32)cc1 the results were HEK293 cAMP cs 2.9%, CRE-bla Fsk inconclusive, TSHR ag 1.9% and ERK AVP block 18.1%.
Screening COc1ccccc1OCC(O)COC(N)=O (centres undefined) returned ERK AVP block 7.7%.
`Cn1c(=O)c2[nH]c(CCC(=O)O)nc2n(C)c1=O` gave HEK293 cAMP cs 1.3%[11.4 µM], CRE-bla Fsk 13.8%[7.6 µM], TSHR ag -7.4%[11.4 µM] and ERK AVP block -4.9%[11.5 µM].
Screening COc1ccc(-c2nnc(CSc3ncnc4sc5c(c34)CCC5)o2)cc1OC returned HEK293 cAMP cs inconclusive, CRE-bla Fsk 2.51µM*, TSHR ag inconclusive and ERK AVP block 8.6%.
